Experimental data: PubChem BioAssay (NCI)
Compounds without any hit were thinned out: in the full panel of roughly 83,000, 20% have a hit.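 In brief: 96-well plates, 48 h treatment, single concentration, percent growth endpoint.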 A number with no mark means an inactive call. Active and inactive are the calls of the source. The calls were made as follows: active = growth percent below 10; inactive = the rest.

What was measured:
Assay in all cases: NCI-60 one-dose screen, 48 h (100 = growth as untreated, 0 = no growth, -100 = all killed)
Details in all cases: 10 µM unless noted
HCT-15 colon = system: HCT-15 colon
HT29 colon = system: HT29 colon
SNB-75 CNS = system: SNB-75 CNS
SNB-19 CNS = system: SNB-19 CNS
U251 CNS = system: U251 CNS
PC-3 prostate = system: PC-3 prostate
SK-MEL-5 melanoma = system: SK-MEL-5 melanoma
LOX IMVI melanoma = system: LOX IMVI melanoma
SK-MEL-28 melanoma = system: SK-MEL-28 melanoma
SK-MEL-2 melanoma = system: SK-MEL-2 melanoma
EKVX NSCLC = system: EKVX NSCLC
SN12C renal = system: SN12C renal
UO-31 renal = system: UO-31 renal
TK-10 renal = system: TK-10 renal
ACHN renal = system: ACHN renal
A498 renal = system: A498 renal
MOLT-4 leukemia = system: MOLT-4 leukemia
CAKI-1 renal = system: CAKI-1 renal
CCRF-CEM leukemia = system: CCRF-CEM leukemia

## Brc1ccc2c(c1)c(-c1nc(-c3c[nH]c4ncccc34)cs1)cn2CCCN1CCCCC1
HCT-15 colon
  growth: -80% (active)
HT29 colon
  growth: -87.2% (active)
SNB-75 CNS
  growth: 67.6%
SNB-19 CNS
  growth: -68.3% (active)
U251 CNS
  growth: -84.2% (active)
PC-3 prostate
  growth: 2.12% (active)
SK-MEL-5 melanoma
  growth: -59.5% (active)
LOX IMVI melanoma
  growth: -93.5% (active)
SK-MEL-28 melanoma
  growth: -84.8% (active)
SK-MEL-2 melanoma
  growth: 36.8%
EKVX NSCLC
  growth: 50.1%
SN12C renal
  growth: 25.3%
UO-31 renal
  growth: -52% (active)
TK-10 renal
  growth: 76.2%
ACHN renal
  growth: -23.7% (active)
A498 renal
  growth: 77%
MOLT-4 leukemia
  growth: -44.6% (active)

## CCOC(=O)C/C(=C\c1ccccc1)C(C)=O
HCT-15 colon
  growth: 106%
HT29 colon
  growth: 98.1%
SNB-75 CNS
  growth: 101%
SNB-19 CNS
  growth: 101%
U251 CNS
  growth: 80.4%
PC-3 prostate
  growth: 76.8%
SK-MEL-5 melanoma
  growth: 106%
LOX IMVI melanoma
  growth: 108%
SK-MEL-28 melanoma
  growth: 111%
SK-MEL-2 melanoma
  growth: 89.3%
EKVX NSCLC
  growth: 102%
SN12C renal
  growth: 105%
UO-31 renal
  growth: 99.3%
ACHN renal
  growth: 107%
CAKI-1 renal
  growth: 94.5%
A498 renal
  growth: 114%
CCRF-CEM leukemia
  growth: 90.3%
MOLT-4 leukemia
  growth: 93.8%

## COC(=O)[C@]12CC[C@@H](C)[C@H](C)[C@@H]1C1=CC[C@@H]3[C@@]4(C)C[C@@H](OC(C)=O)[C@H](O)[C@@](C)(CO)[C@@H]4[C@H](O)C[C@@]3(C)[C@]1(C)CC2
HCT-15 colon
  growth: -94.5% (active)
HT29 colon
  growth: -95.4% (active)
SNB-75 CNS
  growth: -83.1% (active)
SNB-19 CNS
  growth: -71.7% (active)
U251 CNS
  growth: -84.1% (active)
PC-3 prostate
  growth: -100% (active)
SK-MEL-5 melanoma
  growth: -98.5% (active)
LOX IMVI melanoma
  growth: -100% (active)
SK-MEL-28 melanoma
  growth: -86% (active)
SK-MEL-2 melanoma
  growth: -84.2% (active)
EKVX NSCLC
  growth: -91.8% (active)
SN12C renal
  growth: -78.3% (active)
UO-31 renal
  growth: -74.1% (active)
TK-10 renal
  growth: -96.9% (active)
CAKI-1 renal
  growth: -85.6% (active)
A498 renal
  growth: -95.9% (active)
CCRF-CEM leukemia
  growth: -68% (active)
MOLT-4 leukemia
  growth: -55.9% (active)

## Cc1cc(N(CCCNc2ccnc3cc(Cl)ccc23)Cc2ccco2)nc(N2CCN(C)CC2)n1
HCT-15 colon
  growth: 16.9%
HT29 colon
  growth: 12.4%
SNB-75 CNS
  growth: 68.7%
SNB-19 CNS
  growth: 58.2%
U251 CNS
  growth: 28.6%
PC-3 prostate
  growth: 51.5%
SK-MEL-5 melanoma
  growth: -42.6% (active)
LOX IMVI melanoma
  growth: 0.725% (active)
SK-MEL-28 melanoma
  growth: -75.2% (active)
SK-MEL-2 melanoma
  growth: 70.7%
EKVX NSCLC
  growth: 66.1%
SN12C renal
  growth: 50.5%
UO-31 renal
  growth: 47.5%
ACHN renal
  growth: 18.6%
A498 renal
  growth: 72.2%
CCRF-CEM leukemia
  growth: 43.4%
MOLT-4 leukemia
  growth: 37.6%

## COC(=O)[C@]12CC[C@@H](C)[C@H](C)[C@@H]1C1=CC[C@@H]3[C@@]4(C)C[C@@H](OC(C)=O)[C@H](OC(C)=O)[C@@](C)(COC(C)=O)[C@@H]4[C@H](O)C[C@@]3(C)[C@]1(C)CC2
HCT-15 colon
  growth: 7.64% (active)
HT29 colon
  growth: 2.23% (active)
SNB-75 CNS
  growth: 34.6%
SNB-19 CNS
  growth: 24.2%
U251 CNS
  growth: 7.43% (active)
PC-3 prostate
  growth: 4.25% (active)
SK-MEL-5 melanoma
  growth: -71.5% (active)
LOX IMVI melanoma
  growth: 2.68% (active)
SK-MEL-28 melanoma
  growth: 38.6%
SK-MEL-2 melanoma
  growth: -2.42% (active)
EKVX NSCLC
  growth: 10.7%
SN12C renal
  growth: 11%
UO-31 renal
  growth: 10.9%
TK-10 renal
  growth: -1.29% (active)
CAKI-1 renal
  growth: 11.6%
A498 renal
  growth: 5.15% (active)
CCRF-CEM leukemia
  growth: 12%
MOLT-4 leukemia
  growth: 3.95% (active)

## CCCCC[C@H]1CC=C2C(=O)C=C[C@@H]2CC=CCCCC(=O)O[C@@H](CCCCC)CC=C2C(=O)C=C[C@@H]2CC=CCCCC(=O)O[C@@H](CCCCC)CC=C2C(=O)C=C[C@@H]2CC=CCCCC(=O)O1
HCT-15 colon
  growth: 7.88% [8.75 µM] (active)
HT29 colon
  growth: -12.4% [8.75 µM] (active)
SNB-75 CNS
  growth: 48.7% [8.75 µM]
SNB-19 CNS
  growth: 9.32% [8.75 µM] (active)
U251 CNS
  growth: -49.4% [8.75 µM] (active)
PC-3 prostate
  growth: -15.7% [8.75 µM] (active)
SK-MEL-5 melanoma
  growth: -76.7% [8.75 µM] (active)
LOX IMVI melanoma
  growth: -87.5% [8.75 µM] (active)
SK-MEL-28 melanoma
  growth: -48.7% [8.75 µM] (active)
SK-MEL-2 melanoma
  growth: -38.4% [8.75 µM] (active)
EKVX NSCLC
  growth: 22.4% [8.75 µM]
SN12C renal
  growth: -10.5% [8.75 µM] (active)
UO-31 renal
  growth: -96.7% [8.75 µM] (active)
TK-10 renal
  growth: 31.6% [8.75 µM]
ACHN renal
  growth: -11.6% [8.75 µM] (active)
A498 renal
  growth: -13.8% [8.75 µM] (active)
MOLT-4 leukemia
  growth: 3.57% [8.75 µM] (active)

## CCCCC[C@H]1CC=C2C(=O)C(Cl)=C[C@@H]2CC=CCCCC(=O)O[C@@H](CCCCC)CC=C2C(=O)C(Cl)=C[C@@H]2CC=CCCCC(=O)O[C@@H](CCCCC)CC=C2C(=O)C(Cl)=C[C@@H]2CC=CCCCC(=O)O1
HCT-15 colon
  growth: 71.6% [8 µM]
HT29 colon
  growth: 44.4% [8 µM]
SNB-75 CNS
  growth: 106% [8 µM]
SNB-19 CNS
  growth: 61.3% [8 µM]
U251 CNS
  growth: 35.2% [8 µM]
PC-3 prostate
  growth: 70.2% [8 µM]
SK-MEL-5 melanoma
  growth: 62.2% [8 µM]
LOX IMVI melanoma
  growth: 14.5% [8 µM]
SK-MEL-28 melanoma
  growth: 52% [8 µM]
SK-MEL-2 melanoma
  growth: 91.4% [8 µM]
EKVX NSCLC
  growth: 96.6% [8 µM]
SN12C renal
  growth: 43.1% [8 µM]
UO-31 renal
  growth: 76.3% [8 µM]
TK-10 renal
  growth: 151% [8 µM]
A498 renal
  growth: 106% [8 µM]
CCRF-CEM leukemia
  growth: 7.3% [8 µM] (active)
MOLT-4 leukemia
  growth: 10.4% [8 µM]

## OCC(CO)(CCl)CCl
HCT-15 colon
  growth: 109%
HT29 colon
  growth: 96.6%
SNB-75 CNS
  growth: 96.8%
SNB-19 CNS
  growth: 98.7%
U251 CNS
  growth: 84.8%
PC-3 prostate
  growth: 80.2%
SK-MEL-5 melanoma
  growth: 104%
LOX IMVI melanoma
  growth: 98.2%
SK-MEL-28 melanoma
  growth: 103%
SK-MEL-2 melanoma
  growth: 87.8%
EKVX NSCLC
  growth: 104%
SN12C renal
  growth: 98.3%
UO-31 renal
  growth: 104%
TK-10 renal
  growth: 95%
CAKI-1 renal
  growth: 95%
A498 renal
  growth: 111%
CCRF-CEM leukemia
  growth: 90.4%
MOLT-4 leukemia
  growth: 91.1%
